Screens (PubChem)
D1 antag: Antagonist of Human D 1 Dopamine Receptor: qHTS. D(1A) dopamine receptor (Homo sapiens), P21728. HEK293 TREx D1 cells, calcium flux, dopamine EC80; active compounds read low. activity change, negative = inhibition, % at 10 µM. 360,000 tested, 3.2% active. AID 504652, 2011; in the data active = activity change below about -30%
Target sequence (P21728 whole entry, looked up): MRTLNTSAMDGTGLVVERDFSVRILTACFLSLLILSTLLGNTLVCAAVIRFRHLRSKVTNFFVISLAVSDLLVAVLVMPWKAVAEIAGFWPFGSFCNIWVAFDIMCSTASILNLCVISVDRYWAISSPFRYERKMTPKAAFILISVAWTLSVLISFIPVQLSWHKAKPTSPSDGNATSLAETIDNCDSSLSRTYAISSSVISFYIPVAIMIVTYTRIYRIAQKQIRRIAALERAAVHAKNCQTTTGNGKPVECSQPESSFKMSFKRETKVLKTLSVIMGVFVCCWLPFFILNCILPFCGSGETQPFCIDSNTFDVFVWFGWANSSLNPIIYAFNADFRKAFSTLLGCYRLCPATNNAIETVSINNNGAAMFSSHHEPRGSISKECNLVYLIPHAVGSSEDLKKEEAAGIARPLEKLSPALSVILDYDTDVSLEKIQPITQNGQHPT
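Using tetracycline-induced force-coupled D1 Hek293 cells and a calcium dye, signals were followed for 180 s after compound, then for 180 s after EC80 dopamine, to detect inhibitors.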
TRHR ag: qHTS for Small Molecule Agonists and Allosteric Enhancers of Human TRH Receptor: Primary Screen for Agonists. AID 493084, 2011. 360,000 tested, 0.18% active. activation, % at 2 µM. TRHR cells, calcium flux fluo-8, FDSS agonist mode
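TRHR-expressing cells, plated overnight in medium with 10% serum, were loaded with fluo-8 calcium dye at room temperature. After a 10 s baseline, library compound was pin-added and calcium release was recorded kinetically (ex 480/em 530) as agonist response.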
D1 ag: Allosteric Agonists of the Human D1 Dopamine Receptor: qHTS; HEK293 T-REx D1 cells, calcium flux, agonist mode; activation, % at 2 µM; 360,000 tested, 1% active; AID 504660, 2011
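Agonism was scored from calcium flux recorded over 180 s (1 read/s) after pintool compound addition, following a 10-cycle baseline. Cells were inducible force-coupled HEK293 TREx D1, plated overnight at 30 C and loaded with no-wash calcium dye.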
TRHR PAM: qHTS for Small Molecule Agonists and Allosteric Enhancers of Human TRH Receptor: Primary Screen for Enhancers; AID 493056, 2011; 360,000 tested, 0.66% active; TRHR cells, fluo-8 calcium fluorescence, EC20 TRH enhancement; enhancement, % at 2 µM; in the data active = enhancement above about 30%
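Enhancer read-out: after compound pinning and an initial kinetic agonist-mode read, an EC20 of TRH (10 nM final) was injected and fluo-8 calcium signal (Ex 480/Em 530) followed at 1 s/cycle for 100 cycles in TRHR-expressing cells.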
D1 potentiator: Potentiators of Human D1 Dopamine Receptor: qHTS; D(1A) dopamine receptor (Homo sapiens), P21728; HEK293 TREx D1 cells, calcium flux, dopamine EC20 potentiation; potentiation, % at 10 µM; 360,000 tested, 0.036% active; in the data active = potentiation above about 30%
Hits are given with their value; – = inactive. Hits are enriched below; roughly 4.6% of the tested compounds scored in any of these assays. Rule as the data show it, unless noted: active = activation above about 30%; inactive = the rest.

SMILES	D1 antag	TRHR ag	D1 ag	TRHR PAM	D1 potentiator
O=C(c1ccco1)N1CCN(CCOCCOc2cccc3ccccc23)CC1	-53	–	–	–	–
CCOc1ccccc1C(=O)NCc1ccc2c(c1)CCN2C(=O)c1ccccc1	-38	–	–	–	–
Cc1ccc([N+](=O)[O-])cc1NC(=O)Cc1ccc(F)cc1	–	–	–	–	–
CCOc1ccc(C(=O)c2cn(Cc3ccccc3)c3c(F)cc(F)cc3c2=O)cc1	–	–	–	33	–
COc1ccc(NC(=O)NCCN2CCN(c3cc(OC)ccc3OC)CC2)cc1	–	–	–	–	–
Cc1ncc(CN2CCCC(C(=O)Nc3ccc(-c4cccc(F)c4)cc3)C2)n1C (stereo unspecified)	-32	–	–	–	–
COc1ccc(-c2cn3nc(N4CCC(C(=O)Nc5ccc(C)cc5)CC4)sc3n2)cc1	–	–	–	–	–
Cc1ccc(CSc2nnc(C)c(=O)n2N)cc1	-48	–	–	–	–
O=C(Nc1ccc(Oc2cccc(C(F)(F)F)c2)nc1)c1ccccc1	–	–	–	–	–
Cc1ccc(N2C(=O)CSC23C(=O)N(CC(=O)Nc2ccccc2F)c2ccccc23)cc1C (stereo unspecified)	-32	–	–	–	–
Cc1ccc(CNc2c(C=O)c(=O)[nH]c3ccccc23)cc1	-50.7	–	–	–	–
O=C(CN(c1ccccc1)S(=O)(=O)c1ccccc1)NCCSc1nc2ccccc2s1	-63	–	–	–	–
CN(C1CCCCC1)S(=O)(=O)c1ccc2c(c1)c(=O)c(C(=O)NCc1ccccc1Cl)cn2C	–	–	–	–	–
Cc1ccc(-n2nc(CO)c(C(=O)NCCC(C)C)n2)cc1C	-47	–	–	–	–
COc1ccccc1Nc1nc2c(S(=O)(=O)c3ccc(C(C)C)cc3)nnn2c2ccsc12	–	–	–	37	–
Cc1ccc(-c2nn(-c3ccccc3)cc2/C=C/C(=O)Nc2nccs2)cc1	-31	–	–	–	–
Fc1ccc(Nc2nnc(C(F)(F)F)s2)cc1Cl	–	–	–	–	–
Cc1ccc(C(C)NC(=S)NCc2ccc(F)cc2)cc1C (stereo unspecified)	-31	–	–	–	–
Cc1ccc(-n2c(=O)c3c(c4cc(C)ccc4n3C)n(CC(=O)NCc3ccccc3)c2=O)cc1	–	–	–	–	–
COc1ccccc1CNC(=O)c1cc2cc(C)ccc2n1C	–	–	–	–	–
O=c1ccc(OCCOc2ccccc2)nn1-c1ccccc1	–	–	–	–	–
CN=C1S/C(=C\c2cc(C)n(-c3ccccc3F)c2C)C(=O)N1C	-43.4	–	–	–	–
Cc1c(CN2CCC(CO)(Cc3cccc(C(F)(F)F)c3)CC2)c2ccccc2n1C	–	–	82	–	–
COc1cc2c(cc1OC)C1C/C(=N\O)C(CC(C)C)CN1CC2 (stereo unspecified)	-67	–	–	–	–
CC/C(=N\Nc1ccc([N+](=O)[O-])cc1)c1ccccc1	-33.6	–	–	–	–
SMILES	D1 antag	TRHR ag	D1 ag	TRHR PAM	D1 potentiator
Cc1ccc(OCC(=O)Nc2ccccc2C(=O)OCc2cc(=O)n3nc(C4CC4)sc3n2)cc1	–	–	–	–	–
COc1ccc(CNC(=O)C(c2ccco2)N(Cc2cccs2)C(=O)Cc2cccs2)cc1 (stereo unspecified)	–	–	–	–	–
Cc1ccc(S(=O)(=O)Cc2nc(-c3ccc(C(=O)NCc4ccccc4F)cc3)oc2C)cc1	–	–	–	–	–
CCc1ccc(OCC(=O)NCc2nc(-c3cccc(C)c3)no2)c(Br)c1	–	–	38	–	–
N#CC1(c2ccccc2)CCN(S(=O)(=O)c2ccc(OC(F)(F)F)cc2)CC1	–	–	–	–	–
CC(C)(c1ccccc1)c1ccc(OCCN2CCOCC2)cc1	–	–	–	–	–
CCOC(=O)c1nn(-c2ccc(C)cc2)c(=O)cc1OCC(=O)Nc1cc(C)ccc1OC	-42.4	–	–	–	–
COc1ccc(CCNC(=O)c2cc(-c3ccccc3O)n[nH]2)cc1OC	-33	–	–	–	–
CC(C)(C)c1ccc(-c2nc(SCC(=O)Nc3ccc(Cl)cc3)[nH]c(=O)c2C#N)cc1	–	–	132	–	–
O=C(CCn1cnc2ccccc21)N=Nc1c(O)[nH]c2ccccc12	-77.0	–	–	–	–
CC1=C(C(=O)Nc2ccccc2)C(c2ccc(C(=O)O)cc2)n2ncnc2N1 (stereo unspecified)	–	–	–	–	–
Cc1noc(C)c1COC(=O)c1cnc(Cl)c(Cl)c1	-42	–	–	–	–
O=C(Nc1ccc(-c2nc3cc(Cl)ccc3o2)cc1)c1cc(Br)ccc1Cl	–	–	–	–	–
CCOc1cc(/C=C2\SC(=S)N(C(C(=O)O)c3ccccc3)C2=O)ccc1O (stereo unspecified)	–	–	171.7	–	–
O=C(NC(=S)Nc1ccc(Oc2ccc(Cl)cc2)cc1)c1ccccc1	–	–	–	–	–
COCc1cc(C)nc2sc3c(=O)n(-c4ccccc4C(F)(F)F)nnc3c12	–	–	–	–	–
Nc1nc(C(F)(F)F)c(Br)c(=O)n1N	-30	–	–	–	–
Cc1ccc(SCc2ccc(C(=O)Nc3cccc([N+](=O)[O-])c3)cc2)cc1	-50.6	–	–	–	–
CC(=O)c1cccc(NC(=O)NC2CCCc3ccccc32)c1 (stereo unspecified)	–	–	–	–	–
COc1ccc(CNCCSc2nnnn2-c2ccccc2)c(OC)c1	–	–	–	–	–
Cc1ccc(S(=O)(=O)N(C)C)cc1NC(=O)COC(=O)CCC1CCCCC1	-39.1	–	–	–	–
CCc1c(C)nc2nncn2c1NCc1ccc(Cl)cc1	–	–	–	–	–
N/C(=N\N=C/c1ccc(F)cc1)N/N=C\c1ccc(F)cc1	-59.5	–	–	–	–
N#Cc1ccc(-c2ccc(OCC(=O)NCCc3ccccc3)cc2)cc1	-48	–	36	–	–
C/C(=N\NC(=O)c1ccco1)c1ccc(C(=O)O)s1	–	–	–	–	–
O=C(NC1CCCc2ccccc21)c1cn2ccccc2n1 (stereo unspecified)	–	–	–	–	–
Cc1ccc(NC(=O)Cn2c(=O)oc3cc(S(=O)(=O)N4CCC(C)CC4)ccc32)cc1Cl	–	–	–	–	–
